Assay results as given in PMC7819943, “Rice protein-binding microarrays: a tool to detect cis-acting elements near promoter regions in rice”.
In all, about 68,000 sequences were measured (“fluorescence intensity (a.u.)”: median about 9,100, highest 2% from about 16,000 on). This excerpt belongs to a sample that is enriched for the highest values.

Molecular target: OsWRKY34 (Oryza sativa, UniProt Q0JBA9 1-250)
Test: protein-binding microarray (RPBM); PBS, 2% BSA, 51.3 ng/ul salmon testes DNA, 50 uM zinc acetate, 200 nM TF, 25 C, 1 h; high values mean tight binding
Settings: protein: recombinant; tags: N-terminal polyhistidine and DsRed monomer fusion (pET32a); label: CyDye5-dUTP incorporated in the synthesized complementary strand; 3' TTTTT single-stranded linker to array surface; dsDNA, one strand shown
Summary of the method: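 Polyhistidine-tagged DsRed fusions of transcription factors, joined at the N-terminus, were expressed in E. coli BL21-CodonPlus and isolated on Ni–NTA. They were incubated at 200 nM for 1 h at 25 °C on a custom Agilent array, double-stranded and BSA-blocked, in PBS with 2% BSA, salmon testes DNA and 50 µM zinc acetate. The binding signal is per-feature fluorescence intensity (arbitrary units) read on an Axon 4000B scanner after washing.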

Sequence of OsWRKY34 (Q0JBA9 entry or part of it): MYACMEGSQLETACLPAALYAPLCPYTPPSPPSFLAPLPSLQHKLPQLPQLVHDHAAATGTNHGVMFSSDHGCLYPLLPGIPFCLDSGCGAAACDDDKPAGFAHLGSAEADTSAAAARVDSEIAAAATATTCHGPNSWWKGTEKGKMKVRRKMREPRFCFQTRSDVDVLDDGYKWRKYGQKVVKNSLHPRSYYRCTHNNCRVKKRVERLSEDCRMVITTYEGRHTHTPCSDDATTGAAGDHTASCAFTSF

Row | Sequence | binding signal
1 | CATCGAGTAGCCGCCGCCGCCACCTGGTGCTCGTGACGCCCGGAGTCACCTAGTGCAG | 8670 fluorescence intensity (a.u.)
2 | CTCGTTTACCTTACTCTCGCTTAGTTCGTTGAGGCATTTCCGGAGTCACCTAGTGCAG | 14900 fluorescence intensity (a.u.)
3 | TTTTCATTGTGTTGTAGCCAACAGCCACATTGTTTTCTTTCGGAGTCACCTAGTGCAG | 8080 fluorescence intensity (a.u.)
4 | TGTTTTGGACTTTTTGGTCAACGGCCCATCAAAGCAAGCCCGGAGTCACCTAGTGCAG | 13000 fluorescence intensity (a.u.)
5 | GCAGTTTCAGTGTGTGTTTGGTTGCAAGTTGTTGCATCTGCGGAGTCACCTAGTGCAG | 8410 fluorescence intensity (a.u.)
6 | GTTGAGGGACCCGCTGGATCTGGTTTTTGATTGAAGGATACGGAGTCACCTAGTGCAG | 8800 fluorescence intensity (a.u.)
7 | TACCACCACTGTTCGTTTCGTTTGTTGGGTTTCGGTCATCCGGAGTCACCTAGTGCAG | 8360 fluorescence intensity (a.u.)
8 | CATTTTTTTAGCTTGTTCTTCCTTGTGTCACAAACATTTCCGGAGTCACCTAGTGCAG | 11300 fluorescence intensity (a.u.)
9 | TCGTTTCTTTGCCAGCTGCGCATCCATTCAGCCGGTCGTACGGAGTCACCTAGTGCAG | 12700 fluorescence intensity (a.u.)
10 | AACAGGCATGGTTTCCTTCGTCGTTTCTACTAGCAGTTGCCGGAGTCACCTAGTGCAG | 11900 fluorescence intensity (a.u.)
11 | TTATTTACAAACGAGTTCCATTTTTTTCTACGGTGATCGGCGGAGTCACCTAGTGCAG | 8120 fluorescence intensity (a.u.)
12 | CTAGTTTTGGTCTTGTGATAGGTTATTTGCTTACGATTATCGGAGTCACCTAGTGCAG | 9430 fluorescence intensity (a.u.)
13 | GCCGCCATCGTTCCTGTTCGCCGCCCGTTGTCCTTCCAATCGGAGTCACCTAGTGCAG | 13000 fluorescence intensity (a.u.)
14 | TCGTTGACTTTTTAACCAACGTTTAACCATTCGTCTTATTCGGAGTCACCTAGTGCAG | 18600 fluorescence intensity (a.u.)
15 | CTCACCTACCGCATCTGTGTTCCTTTTGCTTTCTTTCTTTCGGAGTCACCTAGTGCAG | 18100 fluorescence intensity (a.u.)
16 | ATGGTCAAACATGTGAGAAAAAGTCAACGGCGTCATCTATCGGAGTCACCTAGTGCAG | 19600 fluorescence intensity (a.u.)
17 | GTGTTTCCCATGGTTTGCACCAGTCTCCTCTGATGCAGTCCGGAGTCACCTAGTGCAG | 26400 fluorescence intensity (a.u.)
18 | GCGCATGGTGTTCGGGAAGAAGTACATCGTCGAGGAGGGGCGGAGTCACCTAGTGCAG | 8540 fluorescence intensity (a.u.)
19 | TTCCTCCGTCTGCGTGCCGGCTTCTGTCTTCCTCCGCGCGCGGAGTCACCTAGTGCAG | 17300 fluorescence intensity (a.u.)
20 | GGGTGGTCCTGCTTCTACCTTGTATACAAAACATTTCTTCCGGAGTCACCTAGTGCAG | 17000 fluorescence intensity (a.u.)
21 | CCTTTGACTTTTTGATAAACGTTTGACCTTTCGTCTTATTCGGAGTCACCTAGTGCAG | 22800 fluorescence intensity (a.u.)
22 | ACTTGTCCTTGATCCTGCCCCACTTCGGATTGTCAATCGACGGAGTCACCTAGTGCAG | 8730 fluorescence intensity (a.u.)
23 | CTTCTCCTCTAGTCTGTGGTTGGCTGGCGATGGTGGCTTGCGGAGTCACCTAGTGCAG | 8820 fluorescence intensity (a.u.)
24 | TCTCTTCCGGTCGGAAGCTTGCTTTCCTTTTCTTCTTCTTCGGAGTCACCTAGTGCAG | 8360 fluorescence intensity (a.u.)

Row | Sequence | binding signal
25 | TTCTTCTTGGTGGTGGTGGGGCCTGGAAACTATGTGACTTCGGAGTCACCTAGTGCAG | 18200 fluorescence intensity (a.u.)
26 | CAGCAGTGTGTGTAAGAGGAGAGAGAAGCAGTGCCCTTTACGGAGTCACCTAGTGCAG | 8530 fluorescence intensity (a.u.)
27 | ATCCTCTTGTTTCGTACAGGTCACTTAAATAGTTATAAAACGGAGTCACCTAGTGCAG | 8300 fluorescence intensity (a.u.)
28 | ATTCGTTCTGGTTTTCTTCGGGGTTTATTGATTCACGCGACGGAGTCACCTAGTGCAG | 18200 fluorescence intensity (a.u.)
29 | ACCGTCGTCAGCAACGCCGCTACTGCCACTGCAATTGCCGCGGAGTCACCTAGTGCAG | 8320 fluorescence intensity (a.u.)
30 | GGGTGGGTGGGGCGGTGCTTTCCTGGAGATGGGAGAGTGGCGGAGTCACCTAGTGCAG | 23000 fluorescence intensity (a.u.)
31 | TGGATCTGGTGTGTTAGTTTGGATTTGTGTTTGTCCTTTTCGGAGTCACCTAGTGCAG | 12600 fluorescence intensity (a.u.)
32 | GACACTAGGACAGTACGTAGCTACCTCTCCACTGCTCTGCCGGAGTCACCTAGTGCAG | 8730 fluorescence intensity (a.u.)
33 | CACACCTCGCCGCTCTTCCCGGCCTCCACCCGCCGCCCTTCGGAGTCACCTAGTGCAG | 8510 fluorescence intensity (a.u.)
34 | CCTCGCCGAAGCCTCTCTACCTCTGTGTGTCTCTCTCTCCCGGAGTCACCTAGTGCAG | 8120 fluorescence intensity (a.u.)
35 | GACCTCGCCGTCGCCGTCGCCGCCGCCGCCGCCGCCATGGCGGAGTCACCTAGTGCAG | 9900 fluorescence intensity (a.u.)
36 | CTCTCTAACTGCAGATTTCCCTCCCCTTTCAACGCGCGCGCGGAGTCACCTAGTGCAG | 8110 fluorescence intensity (a.u.)
37 | TGATTTTTGTCCCACGTGGCATTGACGTGGCGCTTATGTGCGGAGTCACCTAGTGCAG | 8850 fluorescence intensity (a.u.)
38 | GAGGAGCTCGCCAATTGTTCCGCGTCATATCGCCAGCTCTCGGAGTCACCTAGTGCAG | 9060 fluorescence intensity (a.u.)
39 | CCCACGCAGATCTCCGCTTTTTCCCGGCGGCAACCACGCCCGGAGTCACCTAGTGCAG | 10200 fluorescence intensity (a.u.)
40 | TTTTGTGGTATTTTAAACATGGTTTATATTTCTTATATTTCGGAGTCACCTAGTGCAG | 9830 fluorescence intensity (a.u.)
41 | ATTTTTATACGGACTCTAAACTCTACTTTTAATTTTATTACGGAGTCACCTAGTGCAG | 8490 fluorescence intensity (a.u.)
42 | TTGGTTGCATGTTTTTTCACGTAAAATCTTAATTTTTGCACGGAGTCACCTAGTGCAG | 8150 fluorescence intensity (a.u.)
43 | ACGTTGGATTGGTGGTGGACGGGCGCGATGGGTTGGGGTGCGGAGTCACCTAGTGCAG | 9930 fluorescence intensity (a.u.)
44 | TCTCTCTCTCGTCGTCTCGCGTCTCTTCTCTCAACCGCGACGGAGTCACCTAGTGCAG | 13800 fluorescence intensity (a.u.)
45 | TTCGTTTCTGGCTTTTTCGTCGTGTTCCGATTTCAATCTCCGGAGTCACCTAGTGCAG | 12700 fluorescence intensity (a.u.)
46 | GTATGGTACAGCACATTTCTCTGTTCAAGTGTTCATTATGCGGAGTCACCTAGTGCAG | 8610 fluorescence intensity (a.u.)
47 | CAAGCCGGGCGGGAGCCGTGGCGGCGGCCGGGCGGGCGGGCGGAGTCACCTAGTGCAG | 8260 fluorescence intensity (a.u.)
